In PubChem BioAssay AID425 (Sanford-Burnham Center for Chemical Genomics, 2006):
Where “and” joins values, the source holds several entries; their conditions need not be identical. Identical values can stand only once. Out of some 110,000 compounds screened, about 190 (0.17%) were called active. The entries come from a sample that favours actives as a whole. Results with a measured potency or affinity are listed apart. A number with no mark means an inactive call. Rule as the data show it: active = inhibition above about 50%; inactive = the rest.

What follows are compounds tested against Dual specificity protein phosphatase 6 (Rattus norvegicus) (UniProt Q64346) (assay: inhibition of rat DUSP6 enzyme activity – biochemical, in vitro, primary screen (AID 425;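 also: plate controls were vehicle for no effect and reference inhibitor for full effect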)). Settings: recombinant MKP-3 phosphatase activity, fluorescence; at 20 µM; active compounds read high.
Sequence of Dual specificity protein phosphatase 6 (Rattus norvegicus) (Q64346 whole entry, looked up): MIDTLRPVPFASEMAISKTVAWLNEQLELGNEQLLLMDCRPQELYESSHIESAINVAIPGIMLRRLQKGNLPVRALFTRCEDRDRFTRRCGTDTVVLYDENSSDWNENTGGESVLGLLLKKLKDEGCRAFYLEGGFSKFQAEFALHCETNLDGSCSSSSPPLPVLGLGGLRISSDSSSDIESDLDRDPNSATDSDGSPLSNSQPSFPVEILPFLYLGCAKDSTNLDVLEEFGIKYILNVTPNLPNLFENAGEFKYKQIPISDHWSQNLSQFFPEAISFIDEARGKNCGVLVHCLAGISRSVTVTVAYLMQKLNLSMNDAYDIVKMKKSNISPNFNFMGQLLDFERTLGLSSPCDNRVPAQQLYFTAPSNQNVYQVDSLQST

| Compound | inhibition |
| --- | --- |
| Cc1ccc(N(C)S(=O)(=O)c2ccc(Cl)cc2)cc1 | -0.1% |
| CC1CCN(CCCNC(=O)c2cn(C)c3ccc(S(=O)(=O)N4CCCC4)cc3c2=O)CC1 | -3% |
| Cc1ccc2c(c1)C1C=CCC1C(C(=O)O)N2 (stereo not drawn) | 40.3% |
| COc1ccc(/C=N/NC(=O)c2cccc([N+](=O)[O-])c2)cc1Br | -2.3% |
| O=C1CC(c2ccccc2)CC2=C1C(c1cccnc1)Nc1ccc(C(=O)c3ccccc3)cc1N2 (stereo not drawn) | 8.5% |
| c1ccc2c(-n3cnnn3)cccc2c1 | -8.8% |
| O=C1NC(=O)C(=Cc2ccc(-c3cccc(Br)c3)o2)C(=O)N1 | 52.6% (active) |
| CCc1c(C)c2ccc(OCc3ccccc3)c(C)c2oc1=O | 3.5% |
| Cc1ccc(-n2c(=O)c3cc4c(=O)n(-c5ccc(C)c(C)c5)c(=O)c4c(C(=O)c4ccccc4)c3c2=O)cc1C | 0.3% |
| CN1C(=O)NC(=O)/C(=C/c2ccc(-c3ccc(Cl)cc3Cl)o2)C1=O | 66.9% (active) |
| O=C1/C(=C\c2cc3c(cc2[N+](=O)[O-])OCO3)SC(=S)N1c1ccccc1 | 5.2% |
| Cc1ccc(-c2ccc(C=C3C(=O)NC(=O)NC3=O)o2)c(Br)c1 | 26.6% |
| O=C(CN1C(=O)/C(=C/c2ccccc2)SC1=S)Nc1cccc(Br)c1 | 2.3% |
| O=c1oc2c(O)c(O)ccc2c2c1CCC2 | 7.2% |
| O=C(c1ccc(N2CCN(C(=O)c3ccccc3Br)CC2)cc1)c1cccc(F)c1 | 52.2% (active) |
| Cc1ccccc1C=Nc1ccc(O)cc1 | 112% (active) |
| O=C(O)c1cccc2c1NC(c1ccccc1Br)C1CC=CC21 (stereo not drawn) | 15.1% |
| c1ccc(-c2noc(C34CC5CC(CC(C5)C3)C4)n2)nc1 | -5.1% |
| Cc1ccc(-c2ccc(C=C3C(=O)N(C)C(=O)N(C)C3=O)o2)cc1[N+](=O)[O-] | -5.2% |
| CCOC(=O)CCn1nnc(N)n1 | -5% |
| O=S(=O)(Nc1ncnc2c1oc1ccccc12)c1ccc(Cl)s1 | -12.5% |
| O=C1NN(c2ccccc2)C(=O)/C1=C/c1ccc(-c2ccccc2[N+](=O)[O-])o1 | 16% |
| Cc1cc(C)n(Cc2ccc(C(=O)O)o2)n1 | -6.7% |
| Cc1cc(Br)cc(C)c1NC(=O)c1ccc2c(c1)OCCO2 | 82.6% (active) |
| Cc1cccc2cc(=O)[nH]c(C)c12 | 13.2% |

| Compound | inhibition |
| --- | --- |
| O=C(c1ccc([N+](=O)[O-])cc1)N1CCN(Cc2ccccn2)CC1 | 1.2% |
| Cc1cc(N2C(=O)NC(=O)/C(=C\c3ccco3)C2=O)ccc1Br | 42.1% |
| O=C(Nc1nncs1)c1cc(-c2ccccc2Cl)nc2ccccc12 | 1.9% |
| O=C1NC(=O)N(c2ccccc2F)C(=O)/C1=C/c1ccc(OCc2cccc(C(=O)O)c2)cc1 | 0.8% |
| CC(=O)NN1C(=O)/C(=C/c2cc3c(cc2[N+](=O)[O-])OCO3)SC1=S | 119% (active) |
| O=[N+]([O-])c1ccc(C=Nc2ccc(Cl)c([N+](=O)[O-])c2)s1 | 67.5% (active) |
| Cc1ccc(OCC(=O)N/N=C\c2ccc(-c3ccc([N+](=O)[O-])cc3)o2)cc1 | -0.5% |
| O=C(/C=C/c1ccco1)Nc1ccc(Cl)c(Cl)c1 | 10.7% |
| O=C(N/N=C\c1cn(Cc2ccc(Cl)c(Cl)c2)c2ccccc12)c1ccc([N+](=O)[O-])cc1 | -0.1% |
| Cc1c(Cl)cccc1NC(=O)C(=O)NCc1ccc2c(c1)OCO2 | 0.1% |
| O=C(Nc1ccc(C(=O)N2CCOCC2)cc1)Nc1cccc2ccccc12 | 2% |
| Cc1c(CCC(=O)O)c(=O)oc2cc(O)ccc12 | 2.4% |
| CCOC(=O)Cn1nc(-c2ccccc2)nc1-c1ccccc1 | -8% |
| O=C(CN1C(=O)/C(=C/c2ccccc2)SC1=S)Nc1cccc(C(=O)O)c1 | -1% |
| COc1ccc(NC(=O)CN(c2ccc(C)cc2)S(=O)(=O)c2ccc(SC)cc2)cc1OC | 0.5% |
| O=c1/c(=C/c2ccc(-c3ccc([N+](=O)[O-])cc3Cl)o2)sc2nc3cc(Br)cnc3n12 | 1% |
| Cc1ccc(-c2ccccc2)n1-c1cccc(C(=O)O)c1 | 2.4% |
| COc1ccc(N(CC(=O)NCC2CCCO2)S(=O)(=O)c2c(C)noc2C)cc1 (stereo not drawn) | -8.1% |
| C=CCN1C(=O)/C(=C\c2cc3c(cc2[N+](=O)[O-])OCO3)SC1=S | 124% (active) |
| O=C(c1ccccc1)c1ccc(N=Cc2ccc([N+](=O)[O-])s2)cc1 | 62.2% (active) |
| CCOC(=O)C1C(=O)CC(C)(O)C(C(=O)OCC)C1c1ccc(OCC)cc1 (stereo not drawn) | 0.2% and -2.5% |
| Cc1cccc(C=Nc2ccc(-c3nc4ccc(C)cc4s3)cc2)c1 | -2.3% |
| C=CCn1c(NC(=O)c2ccccc2)c(C#N)c2nc3ccccc3nc21 | 23.5% |
| CC(=O)N(C1=C(Cl)C(=O)c2ccccc2C1=O)c1ccc(Br)cc1 | 21.1% |
| COc1ccccc1/C=C/C=N/NC(=O)CSc1nc2ccccc2n1C | 1.8% |

| Compound | inhibition |
| --- | --- |
| CC(=O)Nc1ccc(S(=O)(=O)NN2C(=O)c3ccccc3C2=O)cc1 | 2.6% |
| O=C1/C(=C/c2ccccc2[N+](=O)[O-])SC(=S)N1Cc1ccco1 | 84.3% (active) |
| CC(C)(C)C1=CC(=O)C=C(C(C)(C)C)C1=O | 6.8% |
| COC(=O)c1c(-c2ccccc2)csc1NC(=O)CCCC(=O)O | 3.6% |
| Cc1cc(C)nc(Sc2c(C)nn(-c3ccccc3)c2C)n1 | -0.6% |
| Cc1ccc(C(=O)Nc2ccc(N3CCOCC3)c(Cl)c2)cc1C | 5.9% |
| CCCCCCCCNC(=O)CCC(=O)O | -1.5% |
| Cc1ccc(NC(=O)C(=O)N/N=C/c2cccs2)cc1 | 0.5% |
| Cc1ccc(S(=O)(=O)Cc2ccc(C(=O)N3CCN(c4ccc(F)cc4)CC3)o2)cc1 | -8.1% |
| C=CCN1C(=O)/C(=C\c2ccc([N+](=O)[O-])o2)C(=O)NC1=S | 95.8% (active) |
| C=CCN1C(=O)NC(=O)/C(=C\c2ccc(OCc3ccc(Cl)cc3)c(OC)c2)C1=O | 5.1% |
| CCn1c(N)nc2c1c(=O)n(C)c(=O)n2C | -1.5% |
| O=P(c1ccccc1)(c1ccccc1)C(O)c1ccco1 (stereo not drawn) | 4.6% and -1.6% |
| Cc1ccc(S(=O)(=O)/N=C2/C=C(Cl)C(=O)c3ccccc32)cc1 | 52.7% (active) |
| Cc1nn(-c2ccccc2)c(C)c1Sc1ccc(Br)cc1 | 0.2% |
| Clc1cccc(Nc2nc3c(s2)CCCC3)c1 | 0.9% |
| O=C1NC(=S)N/C1=C/c1ccc2c(c1)OCO2 | 5.3% |
| CCNC(=S)Nc1ccccc1Cl | -1.1% |
| CC(C)Cc1cc(C(=O)NCCN2CCOCC2)no1 | -10.2% |
| O=C1NC(=O)/C(=C\c2cc3c(cc2[N+](=O)[O-])OCO3)S1 | 122% (active) |
| CCOC(=O)c1ccc(NC(=O)COc2ccc(Cl)cc2C)cc1 | 2.5% |
| CC1=C(C(=O)Nc2ccccc2)C(c2cccc(I)c2)NC(=S)N1 (stereo not drawn) | 4.4% |
| COc1ccc(OC)c(CNC(=O)COc2cc(=O)n(C)c3ccccc23)c1 | -0.9% |
| COc1ccc(OC)c(CN2C(=O)c3ccccc3C2C(=O)NCc2cccnc2)c1 (stereo not drawn) | -10.2% |
| O=C(/C=C/c1ccco1)/C=C/c1ccc(-c2ccc(Cl)c(Cl)c2)o1 | 75.1% (active) |

| Compound | inhibition |
| --- | --- |
| Cc1ccc(-c2ccccc2)n1-c1ccccc1C(=O)O | 5% |
| COc1ccc(/C=C2/SC(=O)N(CC(=O)Nc3ccc(F)c(Cl)c3)C2=O)cc1OC | 1.4% |
| Cc1c(CN(C)C)c2c(n1C)C(=O)c1ccc(Br)cc1-2 | 1.2% |
| Cc1cc(F)ccc1S(=O)(=O)Nc1c(C)n(C)n(-c2ccccc2)c1=O | 6.3% |
| O=C(Nc1ccc(-c2nc3ccccc3[nH]2)cc1)c1ccc(Br)o1 | 8.1% |
| COc1ccc(S(=O)(=O)N=C2C=CC(=NS(=O)(=O)c3ccc(OC)cc3)C=C2)cc1 | 1.8% |
| O=C1c2cccnc2-c2ncccc21 | 6.6% |
| CCOc1ccccc1C=Nc1ccc(C(N)=O)cc1 | -2.2% |
| O=[N+]([O-])c1cccc(C2Nc3ccc4ccccc4c3C3C=CCC32)c1 (stereo not drawn) | 8.7% |
| Cc1ccc(C2CC(C(F)(F)F)n3nc(C(=O)N(Cc4ccccc4)Cc4ccccc4)cc3N2)cc1 (stereo not drawn) | 3.9% |
| Cc1cc2nc(-c3ccc(SCC(=O)N4CCOCC4)nc3)[nH]c2cc1C | 3.3% |
| COc1ccc(/C=C(\NC(=O)c2ccccc2)C(=O)NCC(C)C)cc1OC | 3% |
| Cc1ccc(S(=O)(=O)NCC(C)NS(=O)(=O)c2ccc(C)cc2)cc1 (stereo not drawn) | 69.6% (active) |
| Clc1ccc(-c2ccc(/C=C\c3nc4ccccc4o3)o2)cc1 | 4.5% |
| COc1ccc(Cl)cc1C(=O)Nc1nc2ccc(S(C)(=O)=O)cc2s1 | 3.8% |
| O=C(O)c1ccc(CN2CCOCC2)cc1 | 1.1% |
| O=C(NC(Cc1ccccc1)C(=O)N1CCN(c2ccccn2)CC1)c1ccco1 (stereo not drawn) | -1.1% |
| CCNc1ccc2noc3c2c1C(=O)c1ccccc1-3 | 4.2% |
| COc1ccc(NC(=O)/C(=C\c2ccco2)NC(=O)c2ccco2)cc1 | 4.4% |
| COc1cccc(C2=NN(C(=O)COc3ccccc3)C(O)(C(F)(F)F)C2)c1 (stereo not drawn) | 1.7% |
| Cc1ccc(S(=O)(=O)N(C)CCCC(=O)N2CCN(C=O)CC2)cc1 | -5.2% |
| O=C(O)c1ccc(NC(=O)c2cc3cc(Br)ccc3oc2=O)cc1 | 3.5% |
| Cc1ccc2c(c1)C1C=CCC1C(c1ccccc1[N+](=O)[O-])N2 (stereo not drawn) | 7% |
